Our source for the activity change, less the hit threshold values is PubChem BioAssay AID1942 (Johns Hopkins Ion Channel Center, 2009).

Hit rate of the full screen: of about 2,400 compounds, about 580 (24%) were called active.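 The calls were made as follows: active = activity change at or above the mean plus 3 SD of buffer wells without dofetilide, per plate; inactive = the rest.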 Not all results are given here.

The target of the assay is Potassium voltage-gated channel subfamily KQT member 2 (Rattus norvegicus) (UniProt O88943). Put plainly: rat KCNQ2 channel activation by compounds alone, confirmation, counter-screen for hERG block protector project, cell-based, CHO, FluxOR thallium flux (AID 1942).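 Also: normalized value minus buffer-control mean plus three SD of buffer wells.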 The conditions noted are these: CHO-KCNQ2 cells, FluxOR thallium flux fluorescence; at 10 µM; active compounds read high.
Potassium voltage-gated channel subfamily KQT member 2 (Rattus norvegicus), sequence (O88943 whole entry, looked up): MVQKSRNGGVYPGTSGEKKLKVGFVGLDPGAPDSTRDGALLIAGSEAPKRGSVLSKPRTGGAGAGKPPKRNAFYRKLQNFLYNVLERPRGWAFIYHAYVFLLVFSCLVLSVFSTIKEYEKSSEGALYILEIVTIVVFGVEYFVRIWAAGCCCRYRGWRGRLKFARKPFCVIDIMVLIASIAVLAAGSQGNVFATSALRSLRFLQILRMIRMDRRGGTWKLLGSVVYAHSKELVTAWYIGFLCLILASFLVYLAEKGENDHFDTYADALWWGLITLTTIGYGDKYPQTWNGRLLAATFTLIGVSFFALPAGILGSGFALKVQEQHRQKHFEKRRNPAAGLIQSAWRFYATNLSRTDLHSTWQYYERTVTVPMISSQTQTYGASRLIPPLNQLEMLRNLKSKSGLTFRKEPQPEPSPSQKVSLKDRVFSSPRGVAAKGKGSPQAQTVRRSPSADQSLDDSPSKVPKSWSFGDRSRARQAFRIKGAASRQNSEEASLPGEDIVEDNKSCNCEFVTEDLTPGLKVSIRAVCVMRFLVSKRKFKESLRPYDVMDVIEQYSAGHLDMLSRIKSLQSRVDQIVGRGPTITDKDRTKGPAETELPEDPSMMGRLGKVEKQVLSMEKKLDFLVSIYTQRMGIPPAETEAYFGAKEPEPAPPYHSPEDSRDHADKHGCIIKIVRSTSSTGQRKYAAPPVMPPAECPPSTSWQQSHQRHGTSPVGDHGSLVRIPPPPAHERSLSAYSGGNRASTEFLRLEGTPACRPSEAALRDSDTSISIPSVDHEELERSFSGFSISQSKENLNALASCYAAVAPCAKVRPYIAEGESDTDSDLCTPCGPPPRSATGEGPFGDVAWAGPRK
In the case of `COc1ccccc1C(=O)NCc1ccc2c(c1)OCO2`, the activity change, less the hit threshold was -21.4% (inactive).
The value for `CCCNC(=O)N1CCN(S(=O)(=O)c2ccc(C)cc2)CC1` was -17.2% (inactive); that for `CCOc1ccc(C(=O)Nc2ccccc2C(=O)O)cc1` was -4% (inactive); that for `CCCCC(=O)Nc1cccc(C(=O)Nc2ccccc2C(=O)O)c1` was -4% (inactive).
Take `Cc1cccc(OCC(=O)NC2CCCc3ccccc32)c1C` (stereo not given): the activity change, less the hit threshold is -34.2% (inactive).
Then `O=c1c2cc(Br)ccc2nc(-c2cccc(Cl)c2)n1O`, with 111% (active).
Then `O=C(NC(=S)N1CCc2ccccc21)c1ccccc1`, with 38.5% (active); and `CC(C)(C)NC(=O)C(=O)NNC(=O)COc1ccccc1`, with -16.3% (inactive).
Then `Cc1ccc(-c2nc3ccc(Cl)cc3c(=O)n2O)cc1`, with 104% (active); and `CC(=O)Nc1ccc(S(=O)(=O)N2CCC(C(=O)O)CC2)cc1`, with -26.7% (inactive).
Consider `O=C(O)c1ccc2c3n(nc2c1)-c1ccc(Cl)cc1CO3`, for which the activity change, less the hit threshold was -11.6% (inactive).
The value for `Oc1ccc(N=Nc2ccccc2-c2nn[nH]n2)c(O)c1` was -0.7% (inactive).
On to `O=c1c2ccccc2[nH]c(=S)n1CCC1=CCCCC1`, for which the activity change, less the hit threshold was 18% (active).
Take `CC(C)CC1C(C#N)=C(N)Oc2n[nH]c(-c3cccs3)c21` (stereo not given): the activity change, less the hit threshold is -12.4% (inactive).
The value for `CCCCCCc1cc2cc(-c3nnc(-c4ccccc4O)o3)c(=O)oc2cc1O` was -7% (inactive).
Then `O=c1c(-c2ccccc2)[n+]([O-])c2ccccc2n1O`, with -16.2% (inactive); and `CCCCCN(C(=O)CCC(=O)OC(C)C(=O)c1ccccc1)c1c(N)n(CCCC)c(=O)[nH]c1=O` (stereo not given), with -10.3% (inactive); and `CC(CCc1ccccc1)NC(=S)NC(=O)c1ccco1` (stereo not given), with 15.2% (active).
The value for `COc1ccc(-c2nc(=S)c3ccc4ccccc4c3[nH]2)cc1` was 51.5% (active).
Turning to `C=C(C)CSc1nc(N)cc(=O)[nH]1`, the activity change, less the hit threshold was -12% (inactive).
The value for `Cc1ccc(S(=O)(=O)n2cnc3ccccc32)c(C)c1` was -9% (inactive); that for `CCOc1ccc(-n2c(C)c(C(C)=O)c3cc(O)ccc32)cc1` was -2.3% (inactive); that for `O=c1cc(O)c2ccccc2n1Cc1ccccc1Cl` was -12.7% (inactive).
The value for `C=CCc1cccc(C2Nc3ccccc3C(=O)N2O)c1O` (stereo not given) was -12.4% (inactive).
As for `NC(=O)c1nsc(C(=O)N(CC(=O)NCc2ccccc2)c2ccc(F)cc2)c1N`, the activity change, less the hit threshold is -23.6% (inactive).
For the compound `CC(C)Nc1nc(SCC(N)=O)nc(N2CCOCC2)n1`, the activity change, less the hit threshold is -13.5% (inactive).
Then `CCOc1ccc(C(=O)N/N=C/c2cc([N+](=O)[O-])cs2)cc1`, with -17.4% (inactive); and `CN(C)c1oc(-c2ccccc2[N+](=O)[O-])nc1C#N`, with -6.7% (inactive).
The value for `Cc1ccc(NC(=O)COc2cccnc2[N+](=O)[O-])cc1S(=O)(=O)N1CCOCC1` was -18.2% (inactive); that for `COc1ccc2[nH]c3c(=O)n(CCN4CCOCC4)cnc3c2c1` was -15.3% (inactive); that for `COc1cccc(N=Nc2ccc(O)c3ncccc23)c1` was -7.4% (inactive).
With `O=c1c2ccc(Cl)cc2nc(-c2ccc([N+](=O)[O-])cc2)n1O`, the activity change, less the hit threshold was 26.8% (active).
The value for `CCn1c(SCC(=O)NC(=O)NCc2ccco2)nc2sc(C)c(C)c2c1=O` was 19.7% (active); that for `O=C(Nc1cc(Cl)ccc1O)C1CC(c2ccccc2Cl)=NO1` (stereo not given) was -19.1% (inactive); that for `COc1ccc(Cl)cc1C(=O)NNC(=S)NC(=O)/C=C/c1ccco1` was -17% (inactive).
Then `COc1ccc(CCN2C(=O)CSC2=S)cc1OC`, with -24% (inactive).
With `CCOC(=O)C(=CNc1ccc(N2CCOCC2)cc1)C(=O)OCC`, the activity change, less the hit threshold was 0.3% (active).
The value for `O=C(NC1CCCC1)C(c1ccncc1)N(Cc1ccccc1F)C(=O)c1csnn1` (stereo not given) was -8.5% (inactive); that for `CC(C)NC(=S)N/N=C/c1ccc(C(C)(C)C)cc1` was -8.8% (inactive).
Then `CC(=O)Nc1ccc(S(=O)(=O)N2CCC(NC(=O)c3ccccc3)CC2)cc1`, with -20.1% (inactive); and `CCOc1ccc(C(=O)NC(=S)N(Cc2ccccc2)Cc2ccccc2)cc1`, with -5.6% (inactive); and `Cc1cccc(N2C(=O)C(O)=C(C(=O)c3cccs3)C2c2cccc(Oc3ccccc3)c2)n1` (stereo not given), with -18.2% (inactive).
The value for `CCOc1ccc2nc(N3C(=O)/C(=C/c4ccccc4)NC3=S)sc2c1` was -26.6% (inactive); that for `O=C(COc1ccc(Cl)cc1)NNC(=O)C(=O)NC1CCCCC1` was -11.2% (inactive).
`Cc1cccc(C)c1NC(=S)NC(=O)c1ccc(Br)o1`: the activity change, less the hit threshold was 66.5% (active).
Take `Cc1ccc2c(Cl)cc(Cl)c(OCC(=O)NC3CCS(=O)(=O)C3)c2n1` (stereo not given): the activity change, less the hit threshold was -23.4% (inactive).
Then `Cc1ccccc1-n1c(SCC(=O)N(C)C2CCS(=O)(=O)C2)nnc1-c1ccncc1` (stereo not given), with -7.7% (inactive); and `CC(=O)CSc1ncnc2sc3c(c12)CCC(C)C3` (stereo not given), with 89.9% (active).
Then `Cc1ccccc1NC(=S)NC(=O)c1cc(-c2ccccc2)nc2ccccc12`, with 2% (active); and `C/C(=N\NC(=O)c1ccc(Cl)cc1)c1ccc(Br)s1`, with -6.9% (inactive); and `Cc1ccc(/C=N/NC(=O)c2cc3ccccc3cc2O)o1`, with 77.9% (active).
For `Cn1cc([N+](=O)[O-])c(C(=O)N/N=C\c2c[nH]c3ccccc23)n1`, the activity change, less the hit threshold was -15.5% (inactive).
The value for `CC(=O)Nc1ccccc1C(=O)C(=O)Nc1ccc(Cl)cc1` was -18.3% (inactive); that for `Cc1cc(OCCN2CCCCCC2)ccc1[N+](=O)[O-]` was -19.9% (inactive); that for `O=[N+]([O-])c1ccc(-c2ccc(/C=N/n3cnnc3)o2)c(Br)c1` was -11.4% (inactive).
In the case of `O=C(COC(=O)c1cnccn1)c1ccc(Cl)cc1`, the activity change, less the hit threshold was -17% (inactive).
The value for `CCC(=O)N1CCN(c2nc(CC)nc3sc4c(c23)CCCC4)CC1` was -43.7% (inactive); that for `Cc1cc(NC(=O)CSc2nc(C3CC3)nc3sc(C)c(C)c23)no1` was 19.9% (active); that for `O=C(NCc1ccco1)c1ccc(OCC2CCCO2)cc1` (stereo not given) was -26.4% (inactive).
Consider `COc1ccc(OC)c(NC(=S)NC(=O)c2ccc(Br)o2)c1`, for which the activity change, less the hit threshold is -6.9% (inactive).
The value for `Cc1ccc(-c2nnn(CC(=O)N(CC3CCCO3)C(C(=O)NC3CCCC3)c3ccc(O)cc3)n2)o1` (stereo not given) was -15.8% (inactive).
The value for `O=C(N/N=C\c1coc2ccccc2c1=O)c1ccco1` was -15.7% (inactive).
Then `CN(C)/C=C1/C(=O)N(c2ccc([N+](=O)[O-])cc2)N=C1c1ccccc1`, with -5.3% (inactive); and `CC(C)[C@H](NC(=O)c1ccco1)C(=O)OCC(=O)Nc1cccc(F)c1`, with -22% (inactive).
For `Cc1ccc(C(=O)Nc2nc3ccccc3c(=O)s2)cc1`, the activity change, less the hit threshold was -1.3% (inactive).
The value for `O=C(NC(=S)N(CCCCO)C1CCCCC1)c1sc2ccccc2c1Cl` was 26% (active); that for `CCOc1ccccc1NC(=O)C(=O)CC(=O)c1ccc(OC)cc1` was -5.2% (inactive); that for `CC1CN(C(=S)NC(=O)c2ccc(Cl)cc2)CC(C)O1` (stereo not given) was -3.2% (inactive).
Then `O=C(N/N=C1/C(=O)c2cccc3cccc1c23)c1ccc(Cl)cc1`, with 73.4% (active); and `CC1CCN(C(=O)CSc2nnc(CNC(=O)c3ccco3)o2)CC1`, with -12.8% (inactive); and `O=c1ccn(Cc2ccc(F)cc2)c2ccnc(C(F)(F)F)c12`, with -16.3% (inactive).
Turning to `O=C(NC(=S)N1CCN(c2ccccc2)CC1)c1c(F)cccc1F`, the activity change, less the hit threshold was -2.6% (inactive).
Then `O=C(NC(=S)Nc1ccc(C(F)(F)F)cc1)c1csnn1`, with 87% (active); and `O=C(CSc1nc2cc(Cl)ccc2s1)c1cc2ccccc2o1`, with -2% (inactive).
Then `CCOC(=O)C1=NN(C(=O)c2cccc(Br)c2)C(O)(C(C)(C)C)C1` (stereo not given), with 87.6% (active); and `Cc1ccc(NC(=O)CCc2nc3sc4c(c3c(=O)[nH]2)CCCC4)c(Br)c1`, with -14.8% (inactive).
Then `Cc1ccc(C)c(Cn2c(O)c(N=NC(=S)Nc3ccccc3F)c3ccccc32)c1`, with -11.3% (inactive).
With `O=S(=O)(c1ccc(F)cc1)N1CCN(c2ccc(F)cc2)CC1`, the activity change, less the hit threshold is -13.8% (inactive).
`Cc1ccc(Cc2c[nH]c(=S)s2)cc1`: the activity change, less the hit threshold was 52.8% (active).
The value for `Cc1ccc(C(=O)c2ccccc2C(=O)O)c(O)c1` was -21.5% (inactive); that for `CCCc1cc(C(=O)NNC(=S)Nc2cccc(C)c2)cs1` was -16.5% (inactive).
Turning to `O=C(CCCOc1ccc(Cl)cc1Cl)Nc1ccccc1C(=O)O`, the activity change, less the hit threshold is -39.2% (inactive).
Then `CCOC(=O)c1c(NC(=O)CN2CCN(C(=O)c3ccco3)CC2)sc2c1CCCC2`, with 17.6% (active); and `Cc1ccc(C(=O)N/N=C(/CC(=O)c2cccs2)C(F)(F)F)cc1`, with 5.2% (active).
Then `CCOc1ccc(NC(=S)NC(=O)c2ccco2)cc1`, with 8% (active); and `COc1ccc(S(=O)(=O)N2CCCC(C(=O)Nc3ccc(OC)c(OC)c3)C2)cc1` (stereo not given), with -17.4% (inactive).
For `Cc1cccc(N2CCN(C(=O)C3CCN(S(=O)(=O)c4cccnc4)CC3)CC2)c1C`, the activity change, less the hit threshold is -14.6% (inactive).
The value for `COc1ccc(NC(=O)c2ccc(NC3=NC4CS(=O)(=O)CC4S3)cc2)cc1` (stereo not given) was -19.9% (inactive).
The value for `COC(=O)c1ccc(C(=O)NC(=S)Nc2nc3c(s2)CCCC3)cc1` was 16% (active).
The value for `O=C(O)c1cc(/C=N\O)ccc1OCc1ccccc1` was -16.1% (inactive); that for `CCOC(=O)c1c(C)[nH]c(C)c1S(=O)(=O)N1CCCCC1` was -11% (inactive).
On to `CC(C)C1Cc2c(sc3[nH]c(=S)n(Cc4ccccc4)c(=O)c23)CO1` (stereo not given), for which the activity change, less the hit threshold was 19.3% (active).
Then `Cc1nc2scc(C)n2c(=O)c1S(=O)(=O)Nc1ccc(N2CCOCC2)cc1`, with -19.6% (inactive).
Then `COc1ccccc1Cn1c(=S)[nH]c2ccc(Br)cc2c1=O`, with -7.4% (inactive); and `O=C(CN1CCN(Cc2ccccc2)CC1)NCc1ccccc1Cl`, with -10.1% (inactive).
The value for `O=C(O)c1ccc(CNC(=O)C23CC4CC(CC(C4)C2)C3)cc1` was -18.2% (inactive); that for `NC(=O)CC1NC(=O)c2ccccc21` (stereo not given) was -13.3% (inactive).
`Cc1cc(C)c(C(=O)c2ccc(C(=O)N3CCCCC3)cc2)c(C)c1`: the activity change, less the hit threshold was 9.9% (active).
Take `Nc1ccc(NC(=O)Nc2ccc(N)cc2)cc1`: the activity change, less the hit threshold is -14.5% (inactive).
The value for `COc1ccc(-c2csc(NC(=S)NC(=O)c3ccco3)n2)cc1` was -0.4% (inactive).
